# Measured values as given in PubChem BioAssay (NCATS).
# Activity calls are given as the source filed them. No rule for the calls is given here. Numbered stars: 1 amine (or outer) side, 2 acyl side, 3 side chain; on linkers, the order of the positions; unused ones are H or OH. Bridge positions count the residues as written; N and C are the ends. Square brackets hold non-standard residues; d marks the D form. Peptide text beside a SMILES is read from it. I, II: the chains in the order shown. ξ: configuration not given here. Actinocin(9to1) = Cc1c2oc3c(C)ccc(C(=O)[*:1])c3nc-2c(C(=O)[*:2])c(N)c1=O; ξNMeV = CNC(C(=O)O)C(C)C; ξV = CC(C)C(N)C(=O)O; Sar = CNCC(=O)O
# Key:
# [1] = Immunotoxin (HA22) sensitization/mitigation study. Vehicle arm (PBS) (AID 1159510)
# [2] = Immunotoxin (SS1P) sensitization/mitigation study. Vehicle arm (DMEM) (AID 1159513)
# Potency is read from the fitted curve at half-maximal effect.
Structure (SMILES),Potency [1],Potency [2]
CC1(O)CC(c2nc(-c3ccc4ccc(-c5ccccc5)nc4c3)c3c(N)nccn23)C1 (configuration not stated),29.6 µM (active),18.7 µM (active)
COc1ccc(-c2ccc3c(N4CCOCC4)nc(N4C[C@@H](C)O[C@@H](C)C4)nc3n2)cc1CO,1.48 µM (active),0.105 µM (active)
CC(=O)OCC(=O)[C@@]1(O)[C@H](C)C[C@H]2[C@@H]3C=C(C)C4=Cc5c(cnn5-c5ccccc5)C[C@]4(C)[C@@H]3[C@@H](O)C[C@@]21C,1.32 µM (active),26.4 µM (active)
OCCC#Cc1nc(-c2ccc(F)cc2)c(-c2ccncc2)n1CCCc1ccccc1,23.5 µM (active),18.7 µM (active)
CC[C@@H](C)[C@H](NC(=O)[C@H](CC1CCCCC1)NC(=O)c1ccno1)C(=O)N1CCC2(CCc3ccccc32)CC1,inactive,16.6 µM (active)
Cc1[nH]c2ccccc2c1CCNCc1ccc(C=CC(=O)NO)cc1,0.0105 µM (active),0.0296 µM (active)
Nc1nc(Nc2ccc(S(N)(=O)=O)cc2)nn1C(=O)c1c(F)cccc1F,0.833 µM (active),3.72 µM (active)
COc1cc2ncnc(-n3nc(-c4ccccn4)nc3N)c2cc1OC,3.72 µM (active),4.18 µM (active)
OCCn1cc(-c2ccc3c(c2)CCC3=NO)c(-c2ccncc2)n1,inactive,inactive
CCn1c(-c2nonc2N)nc2cnc(Oc3cccc(NC(=O)c4ccc(OCCN5CCOCC5)cc4)c3)cc21,18.7 µM (active),7.43 µM (active)
CS(=O)(=O)c1ccc(C(=O)Nc2ccc(Cl)c(-c3ccccn3)c2)c(Cl)c1,inactive,inactive
Cn1cc(-c2ccc3nnc(C(F)(F)c4ccc5ncccc5c4)n3n2)cn1,inactive,inactive
O=C(Nc1cccnc1)N1CCC(Cc2cccc(Oc3ccc(C(F)(F)F)cn3)c2)CC1,16.6 µM (active),6.62 µM (active)
COc1ccc2c3n(c(=NC(=O)c4cccnc4)nc2c1OC)CCN3,11.8 µM (active),3.72 µM (active)
O=C(O)c1ccc(-c2cc3cccnc3c(-c3ccc4nonc4c3)n2)cc1,inactive,inactive
O=S(=O)(N=Cc1c(O)ccc2ccccc12)c1cccs1,16.6 µM (active),inactive

Structure (SMILES),Potency [1],Potency [2]
CCCCCCCCCCCCCCCCCCOP(=O)([O-])OC1CC[N+](C)(C)CC1,inactive,inactive
O=C1C(Cl)=C(NCCN2CCOCC2)C(=O)c2ncccc21,2.35 µM (active),14.8 µM (active)
C=CC(=O)Nc1cc2c(Nc3ccc(F)c(Cl)c3)ncnc2cc1C#CC(C)(C)N1CCN(C)CC1,0.833 µM (active),16.6 µM (active)
CCCCCCCc1ccc(CCc2cccc(O)c2C(=O)O)cc1,23.5 µM (active),18.7 µM (active)
O=c1cc(N2CCOCC2)oc2c(-c3cccc4c3sc3ccccc34)cccc12,16.6 µM (active),29.6 µM (active)
CCN1CCN(Cc2ccc(-c3cc4c(N[C@H](C)c5ccccc5)ncnc4[nH]3)cc2)CC1,16.6 µM (active),23.5 µM (active)
c1ccc2c(-c3cnn4cc(-c5ccc(N6CCNCC6)cc5)cnc34)ccnc2c1,14.8 µM (active),18.7 µM (active)
Cc1cn2c(-c3cn[nH]c3)cnc2c(Nc2ccc(C(=O)N3CCNCC3)cc2F)n1,18.7 µM (active),13.2 µM (active)
COc1cccc2cc(-c3nc(C4CCC(C(=O)O)CC4)n4ncnc(N)c34)[nH]c12 (configuration not stated),6.62 µM (active),0.235 µM (active)
CCCCCCCCCCCCCC(=O)N[C@H](CO)[C@H](O)c1ccc([N+](=O)[O-])cc1,16.6 µM (active),23.5 µM (active)
O=C(O)c1ccc2c(c1)nc(Nc1cccc(Cl)c1)c1ccncc12,5.26 µM (active),11.8 µM (active)
C[C@@H](Oc1cc(-c2cnn(C3CCNCC3)c2)cnc1N)c1c(Cl)ccc(F)c1Cl,16.6 µM (active),18.7 µM (active)
Cc1ccc(NC(=O)c2cccc(C(C)(C)C#N)c2)cc1Nc1ccc2ncn(C)c(=O)c2c1,23.5 µM (active),20.9 µM (active)
O=C1[C@H](Cc2ccc(O)cc2)N2C(=O)CCN(C(=O)NCc3ccccc3)[C@H]2CN1Cc1cccc2ccccc12,6.62 µM (active),2.35 µM (active)
"Cc1c2oc3c(C)ccc(C(=O)N[C@@H]4C(=O)NC(C(C)C)C(=O)N5CCC[C@H]5C(=O)N(C)CC(=O)N(C)C(C(C)C)C(=O)O[C@@H]4C)c3nc-2c(C(=O)N[C@@H]2C(=O)NC(C(C)C)C(=O)N3CCC[C@H]3C(=O)N(C)CC(=O)N(C)C(C(C)C)C(=O)O[C@@H]2C)c(N)c1=O (some centres not stated) (I: T[ξV]P[Sar][ξNMeV] / II: T[ξV]P[Sar][ξNMeV]; ester I:1-I:C, II:1-II:C; linker I:N-II:N via Actinocin(9to1))",0.0332 µM [activator] (active),0.003 µM (active)
